{"source": "ChEMBL document CHEMBL3988442", "about": "“University of Dundee, Small-Polar-MMV Screening Library” (2021)", "note": "Screen size: about 69,000 compounds; about 950 (1.4%) showed an effect of 50% or more. The full list was thinned out, with strong results kept by preference.", "data": [{"system": "Mycobacterium tuberculosis", "test": "Cornell M. t heat shock assay; note: in the data most compounds retested in dose-response had high values", "type": "functional, organism-based", "design": "dose or concentration left out as unconfirmed", "units": {"Percent Effect": "%"}, "values": [{"smiles": "CN(C)C(=O)[C@H]1C[C@@H]2CCN(C3CCOCC3)C[C@@H]2O1.O=C(O)C(F)(F)F", "Percent Effect": 2.005}, {"smiles": "Cl.c1csc(-c2noc(C3CNC3)n2)c1", "Percent Effect": 3.28}, {"smiles": "CCSCCNc1nc(-c2ccccn2)nc2c1c(C)nn2C", "Percent Effect": 102}, {"smiles": "O=C1CN(C(=O)c2ccc(Cl)cc2)CC(O)CN1Cc1cccs1", "note": "(configuration not stated)", "Percent Effect": 16.61}, {"smiles": "Cc1cccc(CN2CC[C@@H]3[C@@H]2CCN3C(=O)Cc2ccsc2)n1.O=C(O)C(F)(F)F.O=C(O)C(F)(F)F", "Percent Effect": -13.99}, {"smiles": "COCC1CC2(CCN(c3ccc(C)nn3)CC2)CN1C(C)C.O=C(O)C(F)(F)F", "note": "(configuration not stated)", "Percent Effect": -4.94}, {"smiles": "Cc1nc(CN2CCCC(N(C)CCc3cccs3)C2)no1", "note": "(configuration not stated)", "Percent Effect": 86.93}, {"smiles": "c1ccc(-c2nnc(CNCC3CCCN3c3cccnn3)o2)cc1", "note": "(configuration not stated)", "Percent Effect": -22.96}, {"smiles": "c1cncc(-c2nc3c(c(NCC4(c5ccncc5)CC4)n2)CCC3)c1", "Percent Effect": -38.69}, {"smiles": "Cc1ccc(CN2CCC3(CC2)CN(c2ccccc2)C(=O)CO3)o1.O=C(O)C(F)(F)F", "Percent Effect": -15.41}, {"smiles": "Cc1cc(NCCNc2cccnc2)nc(N)n1", "Percent Effect": -13.91}, {"smiles": "O=C(N1CCCC1)N1CC[C@H]2[C@H]1CCN2c1ncccn1.O=C(O)C(F)(F)F", "Percent Effect": -10.67}, {"smiles": "CC(C)Nc1nc(N2CCCC2)nc2c1CN(C)CC2", "Percent Effect": 4.665}, {"smiles": "Cc1ccc(CN2CC[C@@H]3O[C@@H](C(=O)N4CCN(C)CC4)C[C@@H]32)cc1.O=C(O)C(F)(F)F.O=C(O)C(F)(F)F", "Percent Effect": 25.47}, {"smiles": "Cc1nc(NC2CCCC2)c2c(n1)c(C)nn2C", "Percent Effect": 15.85}, {"smiles": "COCCN(C/C=C/c1ccccc1)Cc1ccccn1", "Percent Effect": 61.37}, {"smiles": "COc1c(C2CCCN2CC(=O)Nc2nccs2)c(C)nn1C", "note": "(configuration not stated)", "Percent Effect": 8.304}, {"smiles": "CNS(=O)(=O)c1cccc(S(=O)(=O)Nc2ncc(C)s2)c1", "Percent Effect": 68.64}, {"smiles": "CN(CCc1cccs1)C1CCCN(Cc2noc(C3CC3)n2)C1", "note": "(configuration not stated)", "Percent Effect": 32.3}, {"smiles": "Cc1ccc(N2CC[C@@H]3[C@@H]2CCN3Cc2ccsc2)nn1.O=C(O)C(F)(F)F.O=C(O)C(F)(F)F", "Percent Effect": -10.53}, {"smiles": "Cc1cnn(CC2CCCN2Cc2ncc(-c3ccc(F)cc3)o2)c1", "note": "(configuration not stated)", "Percent Effect": -10.3}, {"smiles": "COc1ncc(C2(O)CCN(Cc3ccc(F)c(F)c3)CC2)c(OC)n1.Cl", "Percent Effect": 2.429}, {"smiles": "Cc1cc(-n2cnnn2)n2ncnc2n1", "Percent Effect": -4.919}, {"smiles": "CC(NC(=O)CCn1c(=O)oc2ccccc21)c1ccccn1", "note": "(configuration not stated)", "Percent Effect": -6.717}, {"smiles": "COc1ccc(CN(C)CC(O)COCc2ccccc2Cl)c(OC)c1.O=C(O)C(=O)O", "note": "(configuration not stated)", "Percent Effect": 10.76}, {"smiles": "Cc1nc(CN2CCc3nc(N4CCCC4)nc(NC(C)C)c3C2)cs1", "Percent Effect": 104.3}, {"smiles": "CCN1CCC2(CCN(Cc3ccc(OC)cc3)CC2)C1=O.O=C(O)C(F)(F)F", "Percent Effect": -24.62}, {"smiles": "Cl.c1nnc(Nc2cncc(C3CCCN3)n2)s1", "note": "(configuration not stated)", "Percent Effect": 104.6}, {"smiles": "CC(=O)N1CCN(Cc2ccccn2)CC2(CC(=O)N(C)C2)C1.O=C(O)C(F)(F)F.O=C(O)C(F)(F)F", "note": "(configuration not stated)", "Percent Effect": -32.82}, {"smiles": "CN(Cc1cc2n(n1)CCNC2)Cc1n[nH]c2c1CCC2", "Percent Effect": -1.948}, {"smiles": "CS(=O)(=O)c1ccc(C(=O)N2CCCC(n3ccnc3)C2)cc1", "note": "(configuration not stated)", "Percent Effect": 8.305}, {"smiles": "COc1cccc(CNC(Cc2cccs2)c2nc(C)c(C)s2)c1OC.Cl", "note": "(configuration not stated)", "Percent Effect": -9.078}, {"smiles": "CC(C)(C)Nc1c(C2CCCN(C(=O)C3CC3)C2)nc2ccccn12.Cl", "note": "(configuration not stated)", "Percent Effect": -26.51}, {"smiles": "CC(C)CC(=O)Nc1ccc2c(c1)ncn2CC(=O)NCCN(C)C", "Percent Effect": 65.51}, {"smiles": "O=C(O)C(F)(F)F.O=C1CC[C@H]2[C@H](CCN2c2ncc(F)cn2)N1c1ccccc1", "Percent Effect": 11.33}, {"smiles": "CCCC(O)CN1CCC(=O)N(Cc2ccccc2)Cc2ccccc21", "note": "(configuration not stated)", "Percent Effect": 5.738}, {"smiles": "Cc1nc(Nc2nncs2)cc(C2CCCN2C)n1", "note": "(configuration not stated)", "Percent Effect": -13.41}, {"smiles": "CCn1ncc2c1C(COC)CN(c1ncc(F)cn1)C2.O=C(O)C(F)(F)F.O=C(O)C(F)(F)F", "note": "(configuration not stated)", "Percent Effect": 55.18}, {"smiles": "Cc1nc(C)c(C(C)NCc2cnc(N3CCOCC3)nc2)s1.Cl", "note": "(configuration not stated)", "Percent Effect": -16.16}, {"smiles": "Cn1ncc2c1NC(=O)CC2c1ccccc1Cl", "note": "(configuration not stated)", "Percent Effect": -2.735}, {"smiles": "CC1CCN(c2cc(CCC3CCCN3)ncn2)CC1.Cl", "note": "(configuration not stated)", "Percent Effect": -19.69}, {"smiles": "CC(C)c1nnc2n1CC(CNCc1ccsc1)CC2", "note": "(configuration not stated)", "Percent Effect": -8.8}, {"smiles": "CN(C)CCN1CCC2(CC1)CN(Cc1cccnc1)C(=O)CO2.O=C(O)C(F)(F)F.O=C(O)C(F)(F)F.O=C(O)C(F)(F)F", "Percent Effect": 8.81}, {"smiles": "COCC(=O)N1CCCn2c(CN3CCOCC3)nnc2C1.O=C(O)C(F)(F)F", "Percent Effect": -20.35}, {"smiles": "CCC1CN(C(=O)c2ccc(=O)[nH]n2)CCC(=O)N1Cc1ccccc1", "note": "(configuration not stated)", "Percent Effect": 3.349}, {"smiles": "O=C(NC1CCCN(c2ccc(OC(F)F)cc2)C1)c1cnccn1", "note": "(configuration not stated)", "Percent Effect": 27.97}, {"smiles": "c1cnn(CCN2CCOC(Cn3cccn3)C2)c1", "note": "(configuration not stated)", "Percent Effect": -7.25}, {"smiles": "Cl.Cn1cc(C(=O)NCc2cncc3c2CCN(S(C)(=O)=O)C3)cn1", "Percent Effect": 36.5}, {"smiles": "COc1cc(F)ccc1C(C(=O)O)N(C)Cc1ccon1", "note": "(configuration not stated)", "Percent Effect": 98.53}, {"smiles": "Cc1cccc(-c2nnn3c2COC(CNCc2nccs2)C3)c1.O=C(O)C(F)(F)F", "note": "(configuration not stated)", "Percent Effect": -29.09}, {"smiles": "CC(NC(=O)c1cccc(CN2CCN(C)CC2)c1)c1ccccn1", "note": "(configuration not stated)", "Percent Effect": -15.12}, {"smiles": "O=C(NCCCN1CCOCC1)c1ccc(-n2ccc3ccccc32)s1", "Percent Effect": 14.99}, {"smiles": "Cc1ccc(Oc2c(F)cccc2OC[C@@H](N)CC(C)C)cc1", "Percent Effect": 104.6}, {"smiles": "O=C(NCC1CC2(CO1)CN(Cc1cccs1)C2)C1CCC1.O=C(O)C(F)(F)F", "note": "(configuration not stated)", "Percent Effect": -27.85}, {"smiles": "COCCN1C[C@@H]2[C@@H](OC)CCN(Cc3cccs3)[C@@H]2C1.O=C(O)C(F)(F)F.O=C(O)C(F)(F)F", "Percent Effect": -45.94}, {"smiles": "c1ccc(-c2nc(CNCCn3cccn3)cs2)nc1", "Percent Effect": -25.33}, {"smiles": "CN(C)C(=O)c1ccc2c(c1)N(C)C(CC(=O)NCc1ncc[nH]1)CO2", "note": "(configuration not stated)", "Percent Effect": -1.035}, {"smiles": "O=C(NCC1CC1)C1CN(c2ncccn2)Cc2ccnn2C1.O=C(O)C(F)(F)F.O=C(O)C(F)(F)F", "note": "(configuration not stated)", "Percent Effect": 12.91}, {"smiles": "Fc1ccccc1C(CNc1ccncn1)N1CCCC1", "note": "(configuration not stated)", "Percent Effect": -9.26}, {"smiles": "CN1CCN(C(=O)c2ncn3c2CN(C)S(=O)(=O)c2ccccc2-3)CC1.O=C(O)C(F)(F)F", "Percent Effect": -21.31}, {"smiles": "CCOCC1c2c(ncn2C)CCN1C(=O)c1cscn1", "note": "(configuration not stated)", "Percent Effect": 57.96}, {"smiles": "CN(CCc1ccccn1)Cc1nccn1Cc1ccccc1", "Percent Effect": 101.1}, {"smiles": "O=C(Nc1cccnc1)[C@H]1CO[C@H]2CCNC[C@H]2C1.O=C(O)C(F)(F)F.O=C(O)C(F)(F)F", "Percent Effect": -15.71}, {"smiles": "O=C(NCc1ccccn1)[C@H]1COC[C@H]2CN(Cc3ccoc3)C[C@H]21.O=C(O)C(F)(F)F.O=C(O)C(F)(F)F", "Percent Effect": 2.625}, {"smiles": "O=C(N1CCCCC1)N1CCN(CC(O)c2ccccc2)CC1", "note": "(configuration not stated)", "Percent Effect": -21.19}, {"smiles": "c1nc(CCNc2nc(C3CC3)nc3c2CCNCC3)c[nH]1", "Percent Effect": -37.66}, {"smiles": "CCOC[C@]12COC[C@H]1CN(Cc1ccc3c(c1)OCO3)C2.O=C(O)C(F)(F)F", "Percent Effect": 12.44}, {"smiles": "Cc1noc(C)c1CS(=O)(=O)Cc1nc(C2CC2)no1", "Percent Effect": 6.324}, {"smiles": "O=C(NCCOc1ccccc1)Nc1cc(C(F)(F)F)c[nH]c1=O", "Percent Effect": 24.31}, {"smiles": "CCn1nc(C)c(NC(=O)c2cc(NC(=O)C3CC3)n(C)n2)c1C", "Percent Effect": -24.03}, {"smiles": "CN(C)C(c1ccccn1)[C@H]1CC[C@H](CNC(=O)CC2CCCC2)CC1", "note": "(some centres not stated)", "Percent Effect": -9.462}, {"smiles": "CCc1nc2ccccc2c(=O)n1CC1(O)CCNCC1.Cl", "Percent Effect": -1.704}, {"smiles": "CCCNC(=O)Cn1c(C)nn(C(C)(C)C)c1=O", "Percent Effect": 11.09}, {"smiles": "O=C(O)C(F)(F)F.O=S(=O)(c1cccs1)N1CC[C@H](O)[C@@H]1Cc1ccncc1", "Percent Effect": -2.198}, {"smiles": "O=C(O)C(F)(F)F.O=C([C@H]1C[C@H]2OCC[C@H]2N(C(=O)c2ccncc2)C1)N1CCCC1", "Percent Effect": -34.63}, {"smiles": "CC(C)COC(C)C(=O)NCCNS(C)(=O)=O", "note": "(configuration not stated)", "Percent Effect": -20.75}, {"smiles": "CN1CCN(c2ccc3ccc(C(=O)N4CCCCO4)cn23)CC1.O=C(O)C(F)(F)F", "Percent Effect": 28.6}, {"smiles": "O=C1NCC2(CCCN(C(=O)Cn3nc4ccccc4n3)CC2)O1", "note": "(configuration not stated)", "Percent Effect": 102.6}, {"smiles": "CN(CCO)Cc1cc(Cl)ccc1OCC(O)CN1CCCCCC1", "note": "(configuration not stated)", "Percent Effect": 54.32}, {"smiles": "OCC1CCCN1c1cc(N2CCC(OC3CCCC3)CC2)ncn1", "note": "(configuration not stated)", "Percent Effect": 105.5}, {"smiles": "CC(CNCc1ccc(F)cc1)Oc1ccccn1.Cl", "note": "(configuration not stated)", "Percent Effect": 4.534}, {"smiles": "CCCc1cc(=O)n(CC(=O)NCCOC)c(-n2nc(C)cc2C)n1", "Percent Effect": 103.9}, {"smiles": "O=C(O)C(F)(F)F.O=C(c1ccccc1)N1CCOC2(CCN(Cc3cccs3)CC2)C1", "Percent Effect": -35.41}, {"smiles": "Cc1cccc(CN2C(=O)CCC23CCN(C(=O)c2ccco2)CC3)n1.O=C(O)C(F)(F)F", "Percent Effect": -22.73}, {"smiles": "Cn1cc(N2C(=O)CC[C@@H]3[C@H]2CCN3Cc2nccs2)cn1.O=C(O)C(F)(F)F", "Percent Effect": -19.88}, {"smiles": "COc1cc(CNCC(O)c2cccc(F)c2)cc2c1OCO2.Cl", "note": "(configuration not stated)", "Percent Effect": -9.248}, {"smiles": "COc1cc(Cl)cc(CN2CCCC(N3CCOCC3)C2)c1OC", "note": "(configuration not stated)", "Percent Effect": 2.91}]}]}
